Data as given in the supplement of paper PMC6555819.

Experiments:
Test in all cases: PBM binding z-score (relative to random genomic background probes); higher = stronger binding; sequences stand for … in GC…GCGATTGACAGCGTAGAATGAAGG
[1] = system: PPARg:RXRa DBDmut IVT, anti-RXR (DBD mutation: RXRa K156A/R161A, NR concentration 270 nM, RXRa partner concentration 90 nM)
In short: (§1)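 Probes were double-stranded and carried 34-nt variable regions with direct-repeat seeds, single-nucleotide variants, half-site ablations and random human genomic background sequences, printed on custom Agilent 4×180K protein-binding microarrays. Arrays were incubated 1 h with ligand-free nuclear receptor dimers in PBS pH 7.4, 2% milk, 0.02% Triton X-100, 1 mM DTT, 0.2 mg/mL BSA and 0.4 mg/ml salmon testes DNA. Antibodies against each partner (one per run) detected binding, and scanned fluorescence was regression-normalized. Binding z-scores use the random background probes as reference.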

[2] = system: PPARg:RXRa IVT, anti-PPARg (NR concentration 270 nM, RXRa partner concentration 90 nM)
In short: as §1

[3] = system: PPARg DBDmut:RXRa IVT, anti-PPARg (DBD mutation: PPARg1 K132A/R137A, NR concentration 270 nM, RXRa partner concentration 90 nM)
In short: as §1

[4] = system: PPARg DBDmut IVT, anti-PPARg (DBD mutation: PPARg1 K132A/R137A, NR concentration 270 nM)
In short: as §1

[5] = system: PPARg homodimer (NR concentration 180 nM)
In short: as §1

[6] = system: PXR:RXRa (NR concentration 270 nM, RXRa partner concentration 90 nM)
In short: as §1

[7] = system: PXR homodimer (NR concentration 270 nM)
In short: as §1

[8] = system: RARa:RXR (NR concentration 270 nM, RXRa partner concentration 90 nM)
In short: as §1

[9] = system: RARa homodimer (NR concentration 270 nM)
In short: as §1

[10] = system: RARb:RXRa (NR concentration 270 nM, RXRa partner concentration 90 nM)
In short: as §1

Sequence	PBM binding z-score [1]	PBM binding z-score [2]	PBM binding z-score [3]	PBM binding z-score [4]	PBM binding z-score [5]	PBM binding z-score [6]	PBM binding z-score [7]	PBM binding z-score [8]	PBM binding z-score [9]	PBM binding z-score [10]
GGCACGAGGGCAAAGTTGATAGCATCTGTCGACG	2.51	2.98	-0.61	-0.775	0.977	1.11	0.289	1.56	-0.644	2.54
CCGACTGGCGCAGAAAGGTTACCATACCATCCGG	-0.18	-0.419	-0.533	-1.05	0.499	0.354	-0.51	1.14	-0.466	1.35
ACTAGCAGGCCGAGGGTCACTCAAGATTAGTCCG	-0.156	1.16	-0.888	-0.885	0.902	1.71	-0.0802	2.32	-0.0933	2.43
CGTCAAGGTTCAAGGTAACGTAACAGAAAGCAGC	-0.0787	0.903	-0.883	-0.847	1.12	1.87	0.422	2.3	-0.0336	3.24
TGAAAGAGGTTAAAGATCAGGGAACGTGGCGTCG	0.975	2	0.776	-0.385	1.36	2.29	0.0556	3.68	0.0643	2.67
ACTATTAGTTGAGACGAGGTCAACCGATAGGTTG	0.226	2.11	0.554	1.21	2.65	5.3	2.57	4.97	1.07	3.52
GGAACGAGGGCATTCGATTTGATAGCATGGCGAT	3.33	2.39	0.437	-0.411	0.257	0.991	0.161	0.538	-0.351	1.96
TCTTGAAGATCAAGCAGGTTAAGAAAGCCTGAGT	1.28	-0.366	0.0587	-0.888	-0.603	0.456	-0.168	0.215	-1.22	0.0323
GCATATAGGTAAGACAAGGTGAAAGTCCGATTGT	3.48	2.15	0.16	0.225	0.496	0.219	-0.205	1.44	-0.191	0.391
TCATATAGGTATTACAGGTGAAAGTCGGCATCTA	3.05	1.69	0.864	0.68	1.37	0.945	0.656	1.39	1.42	0.578
ATATGTAGGTTATCGGGTCATGCAGTTTGCGCAT	7.6	7.68	2.17	1.66	2.79	3.47	2.99	4.11	1.09	2.55
CCTCGGAGGACAGAAGGTCAGGGCTGTCCGCTTT	-0.131	0.148	-1.5	-1.83	1.43	1.65	-0.651	2.13	0.0268	3.47
GCTGCTACGTCAACTGATGGTCAGCTAAAGCTCG	-0.232	-0.749	-0.632	-1.06	-1.02	-0.736	-1.23	-0.62	-1.34	-0.291
GCATATATGTAATACAAGGTGAAAGTCCGATTGT	1.6	1.75	0.651	0.705	0.207	0.156	0.0966	1.35	0.0285	0.445
TCATTTAGGTAAACAGGTGAAAGTCCGTAAGTTA	3.9	3.97	1.38	1.49	1.97	1.01	0.929	1.52	1.74	1.08
GCTGCTAGGTCAGGTTGGTCAGCTCACGGGTACG	3.01	2.19	-0.391	-0.956	0.943	0.37	0.00075	0.901	0.262	3.26
CCGACTGGGACAAGGTTACCATAACGCACAGCCA	2.14	2.07	-0.366	-0.958	0.825	0.206	-0.361	0.82	0.13	0.882
TCATATAGGTAAAGCTGAAAGTCGAACGATATGA	3.57	2.35	0.591	1.09	-0.748	0.2	-0.49	0.193	-0.464	0.205
CAAACTAGGTCAATAGGTCAAAGTCCGCTTCCCG	8.58	8.3	2.88	0.687	6.16	4.57	0.894	6.73	3.02	5.04
TATATTAGTTGAAGGGCAACCGACGAGTCCGTTT	0.182	0.973	1.48	1.13	1.26	0.629	0.738	0.321	1.47	1.68
TCTCGGAGGACACGAAAGGTCACAGCTCGACATC	2.07	2.97	0.919	0.445	3.93	5.57	1.09	6	2.7	4.78
CGTCAAAGTTCCAGGTAACGTAACAGAAAGCAGC	0.434	0.748	-0.578	0.351	0.169	0.0635	-0.218	0.268	0.632	0.351
CCTCTGAGGACAACAGGAGGTCAGAGCTGCCAGA	0.791	0.943	-0.185	-0.809	1.58	1.87	0.497	2.39	0.218	2.9
CAGCCTAGGTCAGGGCCGGTATAGGAGGAACGTT	0.942	1.52	-0.778	-1.19	0.324	0.229	-0.999	0.69	-0.753	3.33
